Experimental data: the supplement of paper PMC6555819

System: PPARg homodimer (NR concentration 180 nM)
Test: PBM binding z-score (relative to random genomic background probes); higher = stronger binding; sequences stand for … in GC…GCGATTGACAGCGTAGAATGAAGG
Procedure, shortened: (§1)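 The probes on custom Agilent 4×180K protein-binding microarrays were double-stranded, with 34-nt variable regions bearing direct-repeat seeds, single-nucleotide variants, half-site ablations and random human genomic background sequences. Incubation lasted 1 h with ligand-free nuclear receptor dimers in PBS pH 7.4, 2% milk, 0.02% Triton X-100, 1 mM DTT, 0.2 mg/mL BSA and 0.4 mg/ml salmon testes DNA. Antibodies against each partner (one per run) detected bound dimers, and fluorescence scans were regression-normalized. Binding z-scores take the random background probes as reference.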

| Sequence | PBM binding z-score |
| --- | --- |
| TCTCGGAGGACACGACAGGTCAGAGCTCGACATC | 0.53 |
| CCTCGGAGGACTGAAGGTCAGAGCTGTCCGCTTT | 0.742 |
| TCGGACAGGTGAAGGTAACTCAGGTACGCAGTCG | 0.536 |
| CCGTACGGGTCACTCCAGGTTATAGCATCGGAGT | 1.42 |
| TCGAGTAGGTTAGGGGAATTCAGAATGGCGTCGA | 0.866 |
| CGTTACGGGTCACGAGGTTATAGCACGACGAGCG | 1.92 |
| GGAACGAGGACATTCGAGTTGATAGCATGGCGAT | -0.204 |
| CGTCAAAGTTCTACTAAGGTAACGTAAAGCACGC | 0.249 |
| TCATATAGGTAAAGGTGACAGTCGAACGATATGA | 0.889 |
| CTCGAAAGGTCGTGCTCAGGAGAGTATACCAAAC | 0.909 |
| GGAACGAGGGCATTCGAGTTTATAGCATGGCGAT | -0.0637 |
| GATACAGGGTCACGGCCAGAGTACGCGTATTGAT | 2.36 |
| ATATGTAAGTTATCGGGTCATTCAGTTTGCGCAT | 1.64 |
| TCACCAAGGTGAGCTGAGGTCGTTGATCCAACTC | 0.0757 |
| GCATATCGGTAATACAAGGTGAAAGTCCGATTGT | 0.544 |
| ACAGACAGGTGATGAAGGTCACTCAGGCTATCAT | 2.08 |
| ACAGACAGGTGCTGAAGGTAACTCAGGCTATCAT | -0.279 |
| CCTTACGGGTCAAGGTTCTAGCACGGGTGGTACG | 2.56 |
| ACTAGCAGGCAAAGTTTGGGTCACTCAAACAAAG | 0.153 |
| GATACAGGGTCAGCTAGAGGCCAGGGTATGGAAA | 2.74 |

| Sequence | PBM binding z-score |
| --- | --- |
| ACTAGCAGGCCAAGTTTGCGTCACTCAAACAAAG | -0.265 |
| GTACCAAGGTGAATAGGTAGTTGATGAGTAGGCG | 0.398 |
| ATCGAAAGGTCGACAAGGTGAGTATACACCGTTT | 1.43 |
| CAGCCTAGGTCAGGGGCAGTATAGGAGGAACGTT | 1.41 |
| CAAGACAGGTGAAAGGTAACTCAGTCTGGTACGC | 0.995 |
| CAAACTAGGTCACAGAGGTCAAAATCCGTGCGTA | 4.55 |
| TATACAGGGTCAAAGGCCAGGGTACGAATGTCGA | 2.3 |
| TCTTGGAGATCAGCAGGTTAAGAAAGCTGGCCAA | -0.281 |
| TGAATGCGGTTATAAGATCAGGGAACGTTGCAAA | 0.329 |
| CCAGACAGGTGAAAGGTATCTCAGTCTGGTACGC | 0.656 |
| CGTCAAAGTTCAACTAAGGCAACGTAAAGCACGC | 3.19 |
| GCTGCTAGGTGAGGTTGGTCAGCTAACGGGTACG | -0.464 |
| CAAACTAGGTCAAGAGGTCAAGGTCCGCTTCCCG | 5.33 |
| ATATGTAGGTTAAGGGACATTCAGGTTGGTTCGC | 1.9 |
| CCGACTGGGGCATAAGGTTACCGTAAGCCAGCCC | 0.271 |
| CGAACTAGGTCAAGGACAGTGACTCTCCGCACGC | 1.66 |
| ACTAGCAGGCCAAGTTTGGGTCAGTCAAACAAAG | -0.103 |
| CCTACTGGGCCATTCCGAGGTCATTGATCATATG | 1.24 |
| CCAGACAGGTGAAAGCTAACTCAGTCTGGTACGC | -0.106 |
| CGTCCAAGGTCAGAGGTCAGTGAAGAGATGACGG | 3.51 |

System: PXR:RXRa (NR concentration 270 nM, RXRa partner concentration 90 nM)
Test: as above
Procedure, shortened: as §1

| Sequence | PBM binding z-score |
| --- | --- |
| TCTCGGAGGACACGACAGGTCAGAGCTCGACATC | 1.27 |
| CCTCGGAGGACTGAAGGTCAGAGCTGTCCGCTTT | 1.32 |
| TCGGACAGGTGAAGGTAACTCAGGTACGCAGTCG | 0.407 |
| CCGTACGGGTCACTCCAGGTTATAGCATCGGAGT | 5.22 |
| TCGAGTAGGTTAGGGGAATTCAGAATGGCGTCGA | -0.0984 |
| CGTTACGGGTCACGAGGTTATAGCACGACGAGCG | 4.65 |
| GGAACGAGGACATTCGAGTTGATAGCATGGCGAT | 0.468 |
| CGTCAAAGTTCTACTAAGGTAACGTAAAGCACGC | 0.134 |
| TCATATAGGTAAAGGTGACAGTCGAACGATATGA | 0.897 |
| CTCGAAAGGTCGTGCTCAGGAGAGTATACCAAAC | 2.6 |
| GGAACGAGGGCATTCGAGTTTATAGCATGGCGAT | 5.87 |
| GATACAGGGTCACGGCCAGAGTACGCGTATTGAT | 4.75 |
| ATATGTAAGTTATCGGGTCATTCAGTTTGCGCAT | 3.39 |
| TCACCAAGGTGAGCTGAGGTCGTTGATCCAACTC | 5.13 |
| GCATATCGGTAATACAAGGTGAAAGTCCGATTGT | 0.155 |
| ACAGACAGGTGATGAAGGTCACTCAGGCTATCAT | 2.81 |
| ACAGACAGGTGCTGAAGGTAACTCAGGCTATCAT | -0.445 |
| CCTTACGGGTCAAGGTTCTAGCACGGGTGGTACG | 2.98 |
| ACTAGCAGGCAAAGTTTGGGTCACTCAAACAAAG | 0.68 |
| GATACAGGGTCAGCTAGAGGCCAGGGTATGGAAA | 2.94 |

| Sequence | PBM binding z-score |
| --- | --- |
| ACTAGCAGGCCAAGTTTGCGTCACTCAAACAAAG | -0.294 |
| GTACCAAGGTGAATAGGTAGTTGATGAGTAGGCG | -0.196 |
| ATCGAAAGGTCGACAAGGTGAGTATACACCGTTT | 2.86 |
| CAGCCTAGGTCAGGGGCAGTATAGGAGGAACGTT | 0.677 |
| CAAGACAGGTGAAAGGTAACTCAGTCTGGTACGC | 1.09 |
| CAAACTAGGTCACAGAGGTCAAAATCCGTGCGTA | 6.48 |
| TATACAGGGTCAAAGGCCAGGGTACGAATGTCGA | 4.41 |
| TCTTGGAGATCAGCAGGTTAAGAAAGCTGGCCAA | 0.203 |
| TGAATGCGGTTATAAGATCAGGGAACGTTGCAAA | -0.103 |
| CCAGACAGGTGAAAGGTATCTCAGTCTGGTACGC | 0.00827 |
| CGTCAAAGTTCAACTAAGGCAACGTAAAGCACGC | 4.83 |
| GCTGCTAGGTGAGGTTGGTCAGCTAACGGGTACG | -0.499 |
| CAAACTAGGTCAAGAGGTCAAGGTCCGCTTCCCG | 5.88 |
| ATATGTAGGTTAAGGGACATTCAGGTTGGTTCGC | 0.934 |
| CCGACTGGGGCATAAGGTTACCGTAAGCCAGCCC | 0.55 |
| CGAACTAGGTCAAGGACAGTGACTCTCCGCACGC | 1.37 |
| ACTAGCAGGCCAAGTTTGGGTCAGTCAAACAAAG | 0.0962 |
| CCTACTGGGCCATTCCGAGGTCATTGATCATATG | 4.4 |
| CCAGACAGGTGAAAGCTAACTCAGTCTGGTACGC | -0.352 |
| CGTCCAAGGTCAGAGGTCAGTGAAGAGATGACGG | 5.72 |
